This is an account of results in PubChem BioAssay AID449762 (Southern Research Specialized Biocontainment Screening …, 2010).

In all, about 330,000 compounds went through this assay and about 1,900 (0.58%) were called active. About 4% were inconclusive and are not listed. No stated cut-off is given here; in the data, inconclusive means inhibition above about 70% without an active follow-up result; inactive means below that. These entries were drawn from the full list. Measured potencies and affinities stand elsewhere.

The nature of the assay: M. tuberculosis growth inhibition, HTS (AID 449762).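 Further: bacterial growth assessed after seven days of incubation.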 The settings on record: M. tuberculosis H37Rv growth inhibition, 7H9 media; at 25 µM; active compounds read high.
What is called inhibition is the relative decrease from the control value, in per cent. As to `O=C(/C=C/c1ccc(OCCCF)cc1)Nc1ccnc(-c2cccnc2)n1`, the inhibition was -3.34% (inactive).

For `COc1ccc(CNC(=O)/C=C/c2ccc(OCCCF)cc2)cc1`, the inhibition was 0.02% (inactive).

Take `CC(C)(C)NC(=O)C(=O)NNC(=O)c1ccco1`: the inhibition was -5.31% (inactive). The result for `Cc1ccccc1N(CC(=O)NCc1ccncc1)S(C)(=O)=O` reads 1.64% (inactive); that for `CSc1ccc(C(=O)C2CCCN(C(=O)c3nonc3C)C2)cc1` (stereo not given), 12.6% (inactive); that for `CSc1ccc(C(=O)C2CCCN(C(=O)c3ccc4c(c3)OCO4)C2)cc1` (stereo not given), 1.02% (inactive).

For `Cc1ccc(Cn2c([N+](=O)[O-])cnc2C)cc1`, the inhibition is 2.64% (inactive). Then `Cc1ccc(S(=O)(=O)N(C)CC(=O)Nc2ccc3c(c2)OCO3)cc1`, with -3.43% (inactive); and `Cc1ccc(C(=O)OCN2C(=O)c3ccccc3C2=O)c(O)c1`, with 2.23% (inactive); and `COc1ccccc1NC(=O)C12CC3CC(C1)CC(c1ccc(C)cc1)(C3)C2`, with -6.68% (inactive). Regarding `CNC(=O)C12CC3CC(C1)CC(c1ccc(C)cc1)(C3)C2`, the inhibition was 5.19% (inactive).

With `COCC1CCN(Cc2nc(Cc3ccccc3Cl)no2)CC1`, the inhibition was 4.51% (inactive). Then `COC(=O)Cn1c(=NC(=O)C(C)(C)C)sc2c(C)cc(C)cc21`, with -0.87% (inactive); and `CC[C@]1(c2ccccc2C)ON(c2ccccc2C(F)(F)F)C1=O`, with 0.115% (inactive); and `CC(C)C[C@]1(c2ccccc2)ON(c2ccccc2C(F)(F)F)C1=O`, with -1.86% (inactive). Then `CN1CCN(CCCNC(=O)CCCOc2cc(=O)n(C)c3ccccc23)CC1`, with -3.75% (inactive); and `CCCCCCCN1C(N(C)C)=NC[C@@H]1Cc1ccccc1`, with 1.63% (inactive); and `Cc1cccc(-n2ccc(=O)c(C(=O)Nc3ccc(S(=O)(=O)Nc4nccc(C)n4)cc3)n2)c1`, with 6.8% (inactive).

Turning to `CCOC(=O)c1cccc(NS(=O)(=O)c2c(C)[nH]c(C)c2C(=O)N2CCCC2)c1`, the inhibition is 12.7% (inactive). Then `COC(=O)/C(C#N)=C/c1ccc(-c2ccc(S(N)(=O)=O)cc2)o1`, with -0.94% (inactive); and `Cc1cc(NC(=O)/C(C#N)=C/c2ccc(-c3ccc(SC(F)F)cc3)o2)n(-c2ccccc2)n1`, with 4.12% (inactive); and `C=CCn1c(O)c(C(C)=Nc2cccc(C(=O)O)c2)c(=O)[nH]c1=O`, with -1.56% (inactive). Then `Cc1cc(C(=O)NNC(=O)c2sccc2C)c(C)o1`, with -4.39% (inactive); and `CCN1CCN(C(c2cccs2)C(C)NS(=O)(=O)c2ccc(Br)cc2)CC1` (stereo not given), with -2.6% (inactive); and `O=C(Nc1nccs1)c1ccc(S(=O)(=O)N2CCCCC2)cc1`, with -7.33% (inactive). The result for `CSCCC(NC(=O)COc1ccccc1)C(=O)NCCOc1ccc(C)cc1` (stereo not given) reads 1.39% (inactive). For the molecule `COc1ccc(OC)c(S(=O)(=O)Nc2cc3c4c(c2)CCC(=O)N4CCC3)c1`, the inhibition is -8.72% (inactive).

As to `CC(=O)c1c(C(C)=O)c(C)n(-c2cccc([N+](=O)[O-])c2)c1C`, the inhibition was 4.11% (inactive).

Regarding `Cc1cc(C(=O)CCl)c(C)n1-c1c(C)n(C)n(-c2ccccc2)c1=O`, the inhibition was 64.9% (inactive). Then `N#CCCCCn1c(-c2cncs2)nc2ccccc21`, with -10.4% (inactive); and `Oc1ccc(C=NCCc2ccccc2)cc1`, with 0.33% (inactive).

On to `CCSc1nc2ccccc2n1Cc1cccc([N+](=O)[O-])c1`, for which the inhibition was -1.33% (inactive). The result for `CCCCOc1ccc(C(=O)Oc2cccnc2)cc1` reads 50% (inactive); that for `Cc1ccc(OC(=O)c2ccc(C)c(C)c2)cn1`, 38.4% (inactive); that for `CO/N=C/C(C#N)=C/c1ccc(OC)c(OC)c1`, 2.72% (inactive). The result for `CCCCn1c2ccccc2c2cc(CC(N)=O)ccc21` reads 2.07% (inactive); that for `COc1ccc(NC(=O)CCC(=O)OCc2ccc(C(=O)Oc3ccc(Cl)cc3)cc2)cc1`, -10.2% (inactive); that for `COc1ccc(CCNC(=O)c2ccc(Cl)cc2)cc1`, 15.5% (inactive). As for `O=C(CNC(=O)c1ccco1)OCc1ccc(C(=O)c2ccccc2)cc1`, the inhibition is 14.1% (inactive).

Take `O=C(CCC(=O)OCc1ccc(Br)cc1)Nc1ccccc1`: the inhibition is -10.8% (inactive). The result for `O=C(CNC(=O)c1ccco1)NCC(=O)OCc1ccc(C(=O)Oc2ccc(Cl)cc2)cc1` reads -2.15% (inactive). Then `COc1ccc(C(=O)NCC(=O)NCC(=O)OCc2ccc(Cl)cc2)cc1`, with 8.99% (inactive).

`O=C1CN(C(=O)CSc2ccc(-c3ccc(F)cc3)nn2)c2ccccc2N1`: the inhibition is -6.46% (inactive). The result for `Cc1ccnc(N=Cc2nc(-c3ccccc3Br)oc2O)c1` reads 2.41% (inactive); that for `Cc1nc(CCNC(=O)c2cc(COc3ccc(F)cc3Cl)on2)sc1C`, 12.2% (inactive). Then `CCCOc1ccc(-c2nc3c(c(=O)[nH]c(=O)n3Cc3ccccc3)n2CCO)cc1OCC`, with -0.79% (inactive); and `COc1ccc(-c2nc3c(c(=O)[nH]c(=O)n3Cc3ccccc3)n2CCO)cc1`, with -6.32% (inactive); and `CC(C)c1nc2ccc(Br)cn2c1NC1CCCC1`, with -4.28% (inactive). The result for `CC(Sc1nnc(N)s1)C(=O)NNC(=O)c1cccc(Cl)c1` (stereo not given) reads 0.75% (inactive); that for `CC1(C)C=Cc2c(ccc3c2OC[C@@H](c2ccc(O)cc2O)C3)O1`, 4.54% (inactive). On to `CC1(C)C=Cc2c(ccc3c2OC[C@H](c2ccc(O)cc2O)C3)O1`, for which the inhibition was 9.89% (inactive).

As for `CC1Cc2ccccc2N1C(=S)NC1CCCC1` (stereo not given), the inhibition was -1.79% (inactive).

Regarding `COc1cccc(C(=O)NC(=S)N2c3ccccc3CC2C)c1OC` (stereo not given), the inhibition was -5.31% (inactive). Then `O=C(Nc1ccccc1N1CCCCC1)c1cccc(Cl)c1`, with 8.39% (inactive); and `CCC(C)c1ccc(S(=O)(=O)N2CCN(CC(O)CN3CCOCC3)CC2)cc1` (stereo not given), with -16.5% (inactive); and `CCCOc1ccc(-c2cn3ccccc3n2)cc1[N+](=O)[O-]`, with 2.24% (inactive). Then `COc1ccc2c(c1)C(=O)/C(=C/C=C/c1ccccc1)CC2`, with 6.15% (inactive). As for `COc1ccc2c(c1)CC/C(=C/c1cc(OC)c(OC)c(OC)c1)C2=O`, the inhibition was 50% (inactive). The result for `O=C(Nc1ccc(C(=O)NCCCN2CCN(c3ccccc3)CC2)cc1)C1=CSCCO1` reads 4.06% (inactive); that for `CC1CCCN(CCCNC(=O)c2ccc(NC(=O)C3=CSCCO3)cc2)C1` (stereo not given), -0.6% (inactive).
